# Experimental data reported in PubChem BioAssay (NCI).
# Compounds without any hit were thinned out: in the full panel of roughly 83,000, 20% have a hit.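 In brief: 96-well plates, 48 h treatment, single concentration, percent growth endpoint.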 A number with no mark means an inactive call. Active and inactive are the calls of the source.
# Test system: CCRF-CEM leukemia
# Assay: NCI-60 one-dose screen, 48 h (100 = growth as untreated, 0 = no growth, -100 = all killed)
# Settings: 10 µM unless noted
# Description: Growth inhibition of the CCRF-CEM human tumor cell line is measured as a screen for anti-cancer activity. Cells are grown in 96 well plates and exposed to the test compound for 48 hours. Compounds are tested at a single concentration, which is 10^-5 M for most compounds. The reported endpoint is percent growth (GI% or GIPRCNT), where numbers from 0 - 100% represent growth inhibition, and numbers from -100% - 0 represent cell death. For example, a value of 40 represents 60% growth inhibition. A value of 0 means no net growth occurred over the course of the experiment. A value of -40 indicates 40% of cells at the beginning of the experiment died by the end of the experiment. A value of -100 means all cells are dead at the end of the experiment.
# NCI-60 Human Tumor Cell Lines Screen was performed using the standard one-dose NCI protocol, which is described in more detail at https://dtp.cancer.gov/discovery_development/nci-60/default.htm.
# Compounds with GIPRCNT values below 10 were considered active. Activity score was based on GIPRCNT using the following formula: […]
# Score is 0 for GIPRCNT values of 100 or above, 50 for GIPRCNT values of 0, and 100 for GIPRCNT values of -100.
row,SMILES,growth
1,Cc1cc(Nc2cc(N3CCN(C)CC3)nc(Sc3ccc(NC(=O)C4CC4)cc3)n2)n[nH]1,35.6%
2,COc1ccc(-c2nocc2-c2cc(OC)c(OC)c(OC)c2)cc1,22.7%
3,CC(=O)Oc1ccccc1C(=O)N=C1[Se]CCN1C(=O)c1ccccc1OC(C)=O,18.6%
4,COc1cccc(Nc2ncnn3ccc(CN4CC[C@@H](N)[C@H](O)C4)c23)c1,66.2%
5,CCCCCCCC(=O)SCC/C=C/[C@@H]1CC(=O)NCc2cccc(n2)C2=N[C@@](C)(CS2)C(=O)N[C@@H](C(C)C)C(=O)O1,30.6%
6,O=C(COc1cccc(/C=C2\Cc3ccc(Cl)cc3C2=O)c1)Nc1nccs1,77.1%
7,Cc1nc2cc(-c3nn(C(C)C)c4ncnc(N)c34)ccc2o1,6.03% (active)
8,NC(=O)c1c(OCc2c(F)cc(Br)cc2F)nsc1NC(=O)NCCCCN1CCCC1,2.77% (active)
9,COc1cc2nccc(Oc3ccc(NC(=O)C4(C(=O)Nc5ccc(F)cc5)CC4)cc3)c2cc1OC,19.1%
10,CN1CC[C@H](c2c(O)cc(O)c3c(=O)cc(-c4ccccc4Cl)oc23)[C@H](O)C1,10.2%
11,Cn1cnc2c(F)c(Nc3ccc(Br)cc3Cl)c(C(=O)NOCCO)cc21,95.8%
12,C=CC(=O)N1CCC(Oc2cc3c(Nc4ccc(Cl)c(Cl)c4F)ncnc3cc2OC)CC1,20.9%
13,COc1ccc(-c2cnc(-c3ccc(Cl)cc3)[nH]2)cc1OC,-55.7% (active)
14,N[C@@H]1CCCN(c2c(/C=C3\SC(=O)NC3=O)cccc2-c2ccccc2)C1,55.3%
15,CCOC(=O)c1sc(NC(=O)COc2ccc(/C=C3\Cc4ccc(Cl)cc4C3=O)cc2)nc1C,101%
16,O=C(Cn1c(=O)ccn(CCCCCCCCOc2ccc(Br)cc2)c1=O)Nc1ccc(Oc2ccc(Cl)cc2)cc1,54.6%
17,CC(C)(C)C(=O)OCOP(=O)(OCOC(=O)C(C)(C)C)C1CCCN(OC(=O)c2ccccc2)C1=O (stereo not given),4.03% (active)
18,CC/C(=C(/c1ccc(Cl)cc1)c1ccc(OCCN2CCCCC2)cc1)c1ccc(Cl)cc1,50.6%
19,CC1(O)CCC(Nc2cc(-c3ccc(C(F)(F)F)cc3)c(C#N)c3nc4ccccc4n23)CC1 (stereo not given),64.9%
20,CCS(=O)(=O)N1CCN(c2ccc(Nc3ncc(C(N)=O)c(NC4CC4)n3)cc2)CC1,27.6%

row,SMILES,growth
1,Nc1cc(C(F)(F)F)c(-c2cc(N3CCOCC3)nc(N3CCOCC3)n2)cn1,4.63% (active)
2,CN1C/C=C\CCOc2cccc(c2)-c2ccnc(n2)Nc2cccc(c2)C1,3.32% (active)
3,COc1cc(-c2nc(C(=O)NCC(=O)O)nn2-c2ccc(Cl)cc2)cc(OC)c1OC,84.2%
4,Nc1c(Cl)cccc1[N+](=O)[O-],101%
5,COc1ccc2c(CCC(c3ccccc3)c3ccccc3)c3[n+](cc2c1OC)CCc1cc2c(cc1-3)OCO2,6.45% (active)
6,Cc1ccc(-c2cc3c(SCC(=O)Nc4cc(C(F)(F)F)ccc4Cl)nccn3n2)cc1,20.3%
7,CC(CCCC(=O)O)c1ccoc1 (stereo not given),109%
8,Cc1ccc(NC(=O)c2ccc(CN3CC[C@H](N(C)C)C3)c(C(F)(F)F)c2)cc1Nc1nccc(-c2cncnc2)n1,4.61% (active)
9,CC#CC(=O)N1CCC[C@H]1c1nc(-c2ccc(C(=O)Nc3ccccn3)cc2)c2c(N)nccn12,71.5%
10,COC(=O)[C@]12CC[C@@H](C)[C@H](C)[C@@H]1C1=CC[C@@H]3[C@@]4(C)C(C#N)=CC(C)=C4CC[C@@]3(C)[C@]1(C)CC2,16%
11,CC(C)OP(=O)(CCC(=O)c1c[nH]c2ccccc12)OC(C)C,75.7%
12,C=CC[n+]1c(/C=C/C=C2\N(C)c3ccccc3C2(C)C)sc2ccc(OC)cc21,21.5%
13,CN1CCN(CC(=O)Nc2ccc(-c3nc4ccccc4s3)cc2)CC1,63.7%
14,CCCCOc1nc2cc(Cl)ccc2cc1/C=C/c1cc(/C=C/c2cc3ccc(Cl)cc3nc2OCCCC)n(-c2ccccc2)n1,98.9%
15,O=C1CC(c2ccc(Cl)cc2)c2ncn(-c3cccc(Cl)c3)c2N1 (stereo not given),60.4%
16,FC(F)(F)c1ccc(CNc2ccc(Cc3c[nH]c4ncc(Cl)cc34)cn2)cn1,23.4%
17,COc1cc(OC)c(/C=C/S(=O)(=O)Cc2ccc(OC)c(NCC(=O)O)c2)c(OC)c1,16.2%
18,CCCCCCCCCCCC[n+]1ccccc1,1.54% (active)
19,O=C1/C(=C\c2cccc(OCCCCCOc3ccc(Cl)cc3)c2)N=C2SCCCN12,55.9%
20,COC(=O)c1ccc2c(C(=Nc3ccc(N(C)C(=O)CN4CCN(C)CC4)cc3)c3ccccc3)c(O)[nH]c2c1,40.4%
